# Screening results from PubChem BioAssay.
# aSyn UTR act: Activators via SNCA 5'UTR binding, MLPCN. alpha-synuclein 5'UTR reporter, activators screen. activity score, % (tested at 7.5 µM), hits read low. actives 7.1% (n = 300,000); in the data active = activity score below about -60%
# An asterisk follows results filed as active. These entries were drawn from the full list.
SMILES,aSyn UTR act
COc1ccccc1NC(=O)COc1ccc(CO)cc1Cl,-151.3*
Cc1ccccc1NC(=O)c1cnn(-c2ccccc2)c1C,-164.3*
COc1ccc(NC(=O)/C=C/C(=O)O)cc1Cl,-104.7*
COc1cccc(NC(=O)c2ccc3c(c2)N(C)CCS3)c1,-116.9*
COc1ccc2nc(NNC(=O)c3cc(=O)c4ccccc4o3)sc2c1,-88.3*
C=C(C)C(=O)Nc1nnc(-c2cccs2)s1,-93.9*
CCn1nccc1C(=O)Nc1ccc(Cl)cn1,-96.3*
CCN1CCN(C(=O)c2cc(COc3ccc(C(C)=O)cc3OC)on2)CC1,-146.2*
Cc1ccccc1Nc1nc(-c2sc(NC(=O)c3cccc(Cl)c3)nc2C)cs1,-145.5*
Cc1ccc(C(=O)Nc2ccc3c(c2)OCCO3)c(C)c1,73.5
CCOc1ccccc1N/C=C(\C#N)c1nc2ccccc2n1C,-75.8*
O=C(Nc1cccc(-c2cn3ccccc3n2)c1)c1ccccc1,-64.5*
COc1ccc(-c2noc(-c3ccco3)n2)cc1OC,-110.3*
C=C(C)CN(CC)C(=O)CCc1nnc(CCCc2ccccc2)o1,-150.1*
O=C(/C=C/Nc1ccccc1Br)c1ccccn1,114.3
CC(C)(C)c1csc(NC(=O)c2ccc3nccnc3c2)n1,-178.2*
CC(C)Oc1cccc(-c2cc(C(=O)N3CCN(c4ncccn4)CC3)c3ccccc3n2)c1,-64.1*
Cc1cc(SCC(=O)c2cccc([N+](=O)[O-])c2)nc(=O)[nH]1,-90.9*
Cc1nc(-c2ccc(S(=O)(=O)Oc3ccccc3Cl)s2)cs1,-68.1*
Cc1cc(C(=O)CSc2ccc(Cl)cc2)cc(C)c1OC(=S)N(C)C,-178.8*
Nc1ccc(-c2nc3ccccc3s2)cn1,-109.6*
CCc1ccccc1NC(=O)CN(C)C(=O)Cn1ncc(Cl)c(Cl)c1=O,-62.6*
Cc1c(C(=O)NCC2CCCO2)sc2nc(-c3ccc(F)cc3)cn12 (stereo not given),-83.6*
CC(=O)c1sc(NC(=O)C2COc3ccccc3O2)nc1C (stereo not given),61.8
O=C1N=C(N2CCCCC2)S/C1=C\c1ccc(Br)cc1,-128.1*
SMILES,aSyn UTR act
Cc1cc(C(=O)Nc2cnc3ccccc3c2)ccc1[N+](=O)[O-],-131.8*
CC(=O)c1cccc(NC(=S)NC(=O)c2ccc(C)cc2Cl)c1,-70.0*
O=C(/C=C/c1ccc(O)cc1)c1ccc(O)cc1O,-244.3*
CS(=O)(=O)c1ccccc1COC(=O)Nc1ccc(Cl)cc1,-69.6*
O=C(Nc1ccccc1F)C1COc2ccccc2O1 (stereo not given),-90.8*
CC(C)(C)NC(=S)Nc1ccc(Nc2ccccc2)cc1,-115.4*
Cc1ccc(C(=O)/C=C/c2c[nH]c3ccccc23)cc1,-237.2*
O=C(Nc1nc2ccsc2c(=O)s1)c1ccco1,-129.9*
C/C(=N\NC(=O)C1COc2ccccc2O1)c1ccccn1 (stereo not given),98.2
Cc1ccc(N(C(=O)Nc2ccccc2)C2=NCC(C)S2)cc1 (stereo not given),-62.2*
COc1c(C)cccc1C(=O)Nc1ccc(N2CCN(S(C)(=O)=O)CC2)cc1,-145.6*
Cc1ccc(C(=O)N(C)c2nnc(-c3ccncc3)s2)cc1,-106.7*
COC(=O)c1ccc(NC(=O)CN(c2ccc(OC)cc2)S(C)(=O)=O)cc1,-176.4*
O=C(/C=C/c1ccc2ccccc2c1)c1ccoc1,-123.4*
COc1ccc(CCOC(=O)c2ccc(N)c([N+](=O)[O-])c2)cc1,-73.3*
O=C(NCc1ccccn1)c1ccc(-c2ccccc2)cc1,-106.6*
O=C(Nc1ccc(NC(=O)c2cccs2)cc1)c1ccco1,-231.9*
CCN(CCn1cccn1)C(=O)c1cc(COc2ccccc2SC)on1,-89.7*
Cc1cc(/C=N/NC(=O)c2cccc(F)c2)c(C)n1-c1ccccc1,-152.2*
CCOc1cc(/C=C2\CN(C)C/C(=C\c3ccc(O)c(OCC)c3)C2=O)ccc1O,96.5
CC1Oc2ccccc2N(CC(=O)NCc2ccccc2)C1=O (stereo not given),-90.6*
C/C(=C\C(=O)c1ccccc1)Nc1ccc(N2CCOCC2)cc1,-63.1*
O=C(CCCC(=O)c1ccc(O)cc1)c1ccc(O)cc1,-70.8*
Cc1ccc(Nc2nnc(-c3ccccc3N)o2)cc1C,-134.9*
Cn1cc(Cl)c(-c2nc3ccccc3[nH]2)n1,-149.4*
SMILES,aSyn UTR act
CCS(=O)(=O)N1Cc2ccccc2CC1C(=O)Nc1nccs1 (stereo not given),-166.5*
O=C(N/N=C/c1ccccn1)NC12CC3CC(CC(C3)C1)C2,-105.1*
COc1cccc(OCc2cc(C(=O)N3CCNC(=O)C3Cc3ccccc3)no2)c1 (stereo not given),-74.4*
CNC(C)C#Cc1ccc2oc3cccc(OC)c3c(=O)c2c1 (stereo not given),-128.3*
Nn1c(SCc2ccccc2F)nnc1-c1ccccn1,-124.8*
Cc1ccc(NC(=S)c2nc3ccccc3[nH]2)c(C)c1,-115.7*
COc1ccccc1C(=O)Nc1nsc(-c2ccccc2)n1,-152.4*
Clc1ccc(/C=C/c2nc3ccccc3[nH]2)cc1,60.9
CCOC(=O)c1sc(-c2ccc(OC)cc2)cc1N,-158.4*
O=C1Nc2cc(C(=O)NCCCN3CCCC3)ccc2S/C1=C\c1ccccc1,-93.6*
O=C(c1ccc2oc(CCCc3ccccc3)nc2c1)N1CCCCC1CO (stereo not given),-87.5*
O=C(Nc1nccs1)c1ccc(Br)cc1,-160.8*
CC(C)(C)c1ccc(C(=O)c2c[nH]c(C(=O)O)c2)cc1,-102.4*
COc1ccc(NC(=O)NC2CCCCCCC2)cc1,-138.9*
CCOC(=O)Cc1cc(-c2ccc(O)cc2)nc2ccc3ccccc3c12,-80.4*
CCSc1n[nH]c(=S)s1,-88.8*
c1ccc(COc2ccc(OCCCN3CCCC3)cc2)cc1,54.8
Cc1ccccc1-c1nnc(-c2ccccc2)o1,-137.9*
C=CCNC(=S)N/N=C/c1ccc(-c2ccc(OC)cc2)o1,-61.8*
Cc1cc(C(=O)COC(=O)c2ccccc2O)c(C)n1Cc1cccs1,92.7
CCOC(=O)c1c(C)oc2c1c(C(c1cccnc1)N1CCOCC1)c(O)c1ccccc12 (stereo not given),-245.3*
CC(C)CCNC(=O)C(=O)NC1CCCC1,-134.4*
O=C(Nc1nnc(-c2cccc(F)c2)s1)Nc1ccccc1F,-98.1*
c1ccc2c(Nc3ccc4c(c3)OCCO4)c3c(nc2c1)CCCC3,-82.0*
Cc1ccc(-n2c([S-])c(C(=O)Nc3ccc(OC(F)F)cc3)[n+]3ccc(C(=O)NCCO)cc23)cc1C,-72.0*
SMILES,aSyn UTR act
Cc1cccnc1Nc1nc(-c2ccc(O)cc2)cs1,-230.8*
CCCN1CCC(=O)N([C@H](CSc2ccc(Br)cc2)c2ccccc2)CC1,-120.2*
Cc1cc(CNC(=O)COc2ccccc2F)c2ccccc2n1,-95.6*
Cc1ccc(OCc2cc(C(=O)N(C)CC3CCOCC3)no2)cc1C,-103.7*
CCc1ccc(C(=O)COC(=O)c2cccs2)cc1,-139.0*
O=C(c1ccco1)N1CCn2c1nc1ccccc12,-123.9*
